# Test results reported in PubChem BioAssay (NCATS).
# Records with an inconclusive call do not appear. Entries that show only a call come without a potency. The source made the active and inactive calls. Calls follow the shape of the dose curve; as a rule, active = well fitted curve in the direction sought with a large enough effect; inconclusive = small, poorly fitted or top-dose-only effect, or another doubt; inactive = no such curve, though single readings can be large; an effect the other way counts as inactive or inconclusive.
# System: not listed separately
# Assay: qHTS to identify inhibitors of the type 1 interferon - major histocompatibility complex class I in skeletal muscle: primary screen against the NCATS Mechanism Interrogation Plate v5.0 (MIPE) Libary (AID 1347411); also: nearly all actives have a fitted effect of over 65% in size
# Details: iHSKM cells + IFN-b, HiBiT-tagged MHC-I luminescence, 24 h; series mostly up to 45.8 µM
# In short: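 Immortalized human C25cl48 myoblasts with HiBit knocked into endogenous HLA-B*08:01 were stimulated with 4.0 ng/ml IFN-beta and exposed to compounds (11-point 1:3 titration, top 46 uM final) for 24 hrs at 37 C; HiBiT lytic luminescence measured.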
row,Compound,Potency
1,CN(C)CCN(C)CCc1ccc(Cl)c(Cl)c1,inactive
2,Cn1cc(C2=C(c3cn(C4CCN(Cc5ccccn5)CC4)c4ccccc34)C(=O)NC2=O)c2ccccc21,inactive
3,CNC(=O)c1ccc(N2C(=S)N(c3ccc(C#N)c(C(F)(F)F)c3)C(=O)C23CCC3)cc1F,inactive
4,N[C@@H]1C[C@H]1c1ccccc1,inactive
5,O=C(O)C(=O)c1cn(Cc2ccccc2)c2ccc(-c3ccc(OC(F)(F)F)cc3)cc12,inactive
6,COC[C@@H](NC(C)=O)C(=O)NCc1ccccc1,inactive
7,Cc1cc(SCc2sc(-c3ccc(C(F)(F)F)c(F)c3)nc2C)ccc1OCC(=O)O,inactive
8,COC1(CS(=O)c2ccccc2)CCN(CCc2c[nH]c3ccc(F)cc23)CC1 (stereo not given),inactive

# Molecular target: Protein phosphatase 1D (Homo sapiens) (UniProt O15297)
# Assay: RapidFire Mass Spectrometry qHTS Assay for Modulators of WT P53-Induced Phosphatase 1 (WIP1) (AID 1347424);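 also: amount of dephosphorylated VEPPL-S-QETFS peptide product formed by WIP1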; also: potency is read from the fitted curve at half-maximal effect
# Details: WIP1 dephosphorylation of phosphopeptide, RapidFire MS; series mostly up to 63 µM
# In short: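 10 nM WIP1 preincubated with compounds 1 hr at room temperature in pH 7.5 Tris buffer with 30 mM MgCl2, 1 mM TCEP; 2 uM VEPPL-pS-QETFS phosphopeptide for 5 min, formic acid quench; dephosphorylated product quantified by RapidFire MS against labelled standard.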
# Protein phosphatase 1D (Homo sapiens), sequence (O15297 whole entry, looked up): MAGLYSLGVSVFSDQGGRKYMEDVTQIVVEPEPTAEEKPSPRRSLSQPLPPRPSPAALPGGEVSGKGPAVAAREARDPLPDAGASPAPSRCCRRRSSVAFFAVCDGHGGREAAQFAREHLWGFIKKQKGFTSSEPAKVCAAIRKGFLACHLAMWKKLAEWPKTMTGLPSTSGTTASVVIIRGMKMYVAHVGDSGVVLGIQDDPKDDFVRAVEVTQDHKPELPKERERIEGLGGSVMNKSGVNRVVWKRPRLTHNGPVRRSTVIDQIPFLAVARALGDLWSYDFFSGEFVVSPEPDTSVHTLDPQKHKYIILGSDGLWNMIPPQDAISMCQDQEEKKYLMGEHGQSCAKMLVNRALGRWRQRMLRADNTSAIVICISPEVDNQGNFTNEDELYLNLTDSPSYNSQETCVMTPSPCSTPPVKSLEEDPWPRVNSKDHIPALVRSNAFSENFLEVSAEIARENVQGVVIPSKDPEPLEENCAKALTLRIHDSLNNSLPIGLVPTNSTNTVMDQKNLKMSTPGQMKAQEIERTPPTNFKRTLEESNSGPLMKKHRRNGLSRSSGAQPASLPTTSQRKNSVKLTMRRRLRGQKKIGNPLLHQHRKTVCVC
row,Compound,Potency
1,C[C@]12C/C(=C/O)C(=O)C[C@@H]1CC[C@@H]1[C@@H]2CC[C@@]2(C)[C@H]1CC[C@]2(C)O,inactive
2,Cn1cc(C2=C(c3cn(C4CCN(Cc5ccccn5)CC4)c4ccccc34)C(=O)NC2=O)c2ccccc21,inactive
3,O=C(NC(O)C(Cl)(Cl)Cl)NC(O)C(Cl)(Cl)Cl (stereo not given),inactive
4,CC(C)(C)NCC(O)c1cc(Cl)c(N)c(Cl)c1 (stereo not given),inactive
5,O=C1CC[C@@]2(O)[C@H]3Cc4ccc(O)c5c4[C@@]2(CCN3CC2CC2)[C@H]1O5,inactive
6,N[C@@H]1C[C@H]1c1ccccc1,inactive
7,CC(C)=CC1C(C(=O)OCc2cccc(Oc3ccccc3)c2)C1(C)C (stereo not given),inactive
8,CCN(CC)CCOC(=O)C(O)(c1ccccc1)c1ccccc1,inactive
9,Cc1ccc2c(c1)C1CN(C)CCC1N2 (stereo not given),inactive
10,C=C(C)[C@H]1Cc2c(ccc3c2O[C@@H]2COc4cc(OC)c(OC)cc4[C@@H]2C3=O)O1,inactive
11,CC1OC(C)OC(C)O1 (stereo not given),inactive
12,CCC(=O)C(CC(C)N(C)C)(c1ccccc1)c1ccccc1 (stereo not given),inactive
13,Oc1cccc2cccnc12,inactive
14,Clc1ccc(COC(Cn2ccnc2)c2ccc(Cl)cc2Cl)cc1 (stereo not given),inactive
15,CC(C)(N)Cc1ccc(Cl)cc1,inactive
16,COC[C@@H](NC(C)=O)C(=O)NCc1ccccc1,inactive
17,c1ccc2c(c1)Nc1ccccc1S2,inactive
18,C[C@H]1O[C@@H](O[C@H]2[C@@H](O)C[C@H](O[C@H]3[C@@H](O)C[C@H](O[C@H]4CC[C@@]5(C)[C@H](CC[C@@H]6[C@@H]5CC[C@]5(C)[C@@H](C7=CC(=O)OC7)CC[C@]65O)C4)O[C@@H]3C)O[C@@H]2C)C[C@H](O)[C@@H]1O,inactive
19,NP(N)(=O)NC(=O)c1ccc(F)cc1,inactive
20,CC[N+](CC)(CC)CC,inactive
21,Oc1ccc(Cl)cc1Cc1ccccc1,inactive
22,FC(F)(F)c1cccc(C2=CCN(CCc3ccc4ccccc4c3)CC2)c1,inactive
23,O=c1oc2ccccc2c(O)c1C(CC(O)c1ccc(-c2ccc(Br)cc2)cc1)c1ccccc1 (stereo not given),8.91 µM (active)
24,CC(C)(C)CC(C)(C)c1ccc(O)cc1,inactive
25,CCN(C(C)=O)c1cccc(-c2ccnc3c(C#N)cnn23)c1,inactive
26,C=C1CC[C@@]2(O)[C@H]3Cc4ccc(O)c5c4[C@@]2(CCN3CC2CC2)[C@H]1O5,inactive
27,CO[C@]12CC[C@@]3(C[C@@H]1[C@](C)(O)C(C)(C)C)[C@@H]1Cc4ccc(O)c5c4[C@@]3(CCN1CC1CC1)[C@H]2O5,inactive
28,C#CCOC(C(=O)OCCN(C)C)(c1ccccc1)c1ccccc1,inactive
29,CCOC(=O)C1(c2ccccc2)CCN(CCC(C#N)(c2ccccc2)c2ccccc2)CC1,inactive

# Molecular target: Protein phosphatase 1D (Homo sapiens) (UniProt O15297)
# Assay: Rhodamine-PBP qHTS Assay for Modulators of WT P53-Induced Phosphatase 1 (WIP1) (AID 1347425)
# Details: recombinant WIP1, Rhodamine-PBP phosphate fluorescence, real-time; series mostly up to 57.5 µM
# In short: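 WIP1 (5 nM final) was preincubated with compound for 1 hour at room temperature. It then dephosphorylated 10 uM VEPPL-pS-QETFS peptide in Tris-HCl pH 7.5 with 30 mM MgCl2. Released Pi was detected by 10 uM Rh-PBP fluorescence (ex 525/em 598 nm) read at 1-min intervals for 11 min, as delta f1 - f0.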
row,Compound,outcome
1,CC(C)(C)NCC(O)c1cc(Cl)c(N)c(Cl)c1 (stereo not given),inactive
2,O=C1CC[C@@]2(O)[C@H]3Cc4ccc(O)c5c4[C@@]2(CCN3CC2CC2)[C@H]1O5,inactive
3,N[C@@H]1C[C@H]1c1ccccc1,inactive
4,CC(C)=CC1C(C(=O)OCc2cccc(Oc3ccccc3)c2)C1(C)C (stereo not given),inactive
5,CC1OC(C)OC(C)O1 (stereo not given),inactive
6,Clc1ccc(COC(Cn2ccnc2)c2ccc(Cl)cc2Cl)cc1 (stereo not given),inactive
7,COC[C@@H](NC(C)=O)C(=O)NCc1ccccc1,inactive
8,c1ccc2c(c1)Nc1ccccc1S2,inactive
9,C[C@H]1O[C@@H](O[C@H]2[C@@H](O)C[C@H](O[C@H]3[C@@H](O)C[C@H](O[C@H]4CC[C@@]5(C)[C@H](CC[C@@H]6[C@@H]5CC[C@]5(C)[C@@H](C7=CC(=O)OC7)CC[C@]65O)C4)O[C@@H]3C)O[C@@H]2C)C[C@H](O)[C@@H]1O,inactive
10,CC[N+](CC)(CC)CC,inactive
11,CC(C)(C)CC(C)(C)c1ccc(O)cc1,inactive
12,CO[C@]12CC[C@@]3(C[C@@H]1[C@](C)(O)C(C)(C)C)[C@@H]1Cc4ccc(O)c5c4[C@@]3(CCN1CC1CC1)[C@H]2O5,inactive
13,CCOC(=O)C1(c2ccccc2)CCN(CCC(C#N)(c2ccccc2)c2ccccc2)CC1,inactive
